Test results: PubChem BioAssay AID686979 (National Center for Advancing Translational Sciences (NCATS), 2013)
Out of some 420,000 compounds screened, about 50,000 (12%) were called active. Another 26% or so got no clear call; they are omitted. Only a selection was taken, and actives are over-represented in it overall. Unmarked numbers belong to inactive results. The call rests on the fitted dose curve; in most records, active means well fitted inhibition curve with a large enough effect; inconclusive means small, poorly fitted or top-dose-only effect; inactive means flat fitted curve, though single readings scatter.
On the % scale 0 is the no-effect control and ±100 the full control effect; potency means the concentration at half of the fitted maximal effect.

Assay: qHTS for Inhibitors of human tyrosyl-DNA phosphodiesterase 1 (TDP1): qHTS in cells in presence of CPT; further: nearly all actives have a fitted effect of over 55% in size
Settings: chicken DT40 Tdp1-/-;hTDP1 cells + 20 nM CPT, ATP luminescence, 48 h; series mostly up to 46.2 µM; activity change, negative = growth inhibition: at the top concentration
How it was run: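 Chicken DT40 Tdp1-/- cells stably complemented with human TDP1 were seeded at 400 cells/well in medium containing 20 nM camptothecin, exposed to pin-transferred compounds, and grown at 37 °C for at least 48 hr. Viability was read as ATP luminescence.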
With O=C(Nc1cccnc1Oc1ncnc2cc(Cl)ccc12)c1ccc(F)cc1 the “activity change, negative = growth inhibition” value was 8.31%. In the case of COCCNC(=O)c1ccc(S(=O)(=O)c2ccc(Cl)cc2)c(NC(C)=O)c1, the “activity change, negative = growth inhibition” value was -7.56%. For COC(=O)CCCC1=CC2=CC(=O)C(C)(OC(=O)c3cccs3)C(=O)C2=CN1c1cccc(C#N)c1 (configuration not stated), the “activity change, negative = growth inhibition” value was 3.09%. For CCc1c(-c2ccc(F)cc2)ncn1Cc1cccc(-c2ccccc2)c1, the Potency was 11.6 µM (active). With O=S(=O)(c1ccc(NC(=S)NN=C(C2CC2)C2CC2)cc1)N1CCOCC1 the “activity change, negative = growth inhibition” value was -15.8%. For Cc1ccc(-c2c[n+](CC(=O)Nc3ccccc3)c3n2CCC3)cc1, the Potency was 11.6 µM (active). For Cc1oc2cc(Br)c(O)c(Br)c2c1C(=O)c1ccccc1, the “activity change, negative = growth inhibition” value was 10.4%. In the case of Cn1nnnc1SCC(=O)NNC(=O)c1ccc(Br)cc1, the “activity change, negative = growth inhibition” value was 0.881%. With C#CCOCCOCCOCCNc1nc(N2CCN(C(=O)Cn3cc(CCO)nn3)CC2)nc(N2CCN(C(=O)[C@H](CCCCN)n3cc(CCCC)nn3)CC2)n1 the “activity change, negative = growth inhibition” value was 0.815%. For Cc1cccc2sc(N(CCCN(C)C)C(=O)CCS(=O)(=O)c3ccccc3)nc12, the Potency was 1.84 µM (active). With COc1cc(NC(=O)c2nn(-c3ccc(C)cc3)c(=O)c3c2c2ccccc2n3C)cc(OC)c1OC the “activity change, negative = growth inhibition” value was -3.89%. With Cc1ccc(C2=Nc3c(ccc4ccccc34)C(c3ccncc3)=NN2)cc1 the Potency was 18.4 µM (active). With COc1ccc(C(=O)COC(=O)c2ccc3ccccc3n2)cc1 the Potency was 20.6 µM (active). In the case of COc1ccc(Cl)cc1NC(=O)c1oc(C)nc1C, the “activity change, negative = growth inhibition” value was -6.17%. With CCc1ccccc1NC(=O)[C@@H]1CCC(=O)N1C1OC(=O)c2c1ccc(OC)c2OC (some centres not stated) the “activity change, negative = growth inhibition” value was -13.3%. In the case of CCCOc1cccc(C(=O)NCCCNC(=O)c2cccnc2)c1, the “activity change, negative = growth inhibition” value was -1.65%. For Cc1c(CCC(=O)N[C@@H](CC(C)C)C(=O)O)c(=O)oc2c(C)c3oc4c(c3cc12)CCCC4, the “activity change, negative = growth inhibition” value was -3.78%. With CCC(=O)N1CCC(C(N)=O)(N2CCCCC2)CC1 the “activity change, negative = growth inhibition” value was 8.22%. For NC(=O)COC(=O)c1ccc2c(c1)C(=O)N(Cc1ccco1)C2=O, the “activity change, negative = growth inhibition” value was -16.2%. For CSc1nc(N(C)NC(=O)c2cccc(C)c2)c2ccccc2n1, the Potency was 0.0517 µM (active). In the case of C/C(=N\NC(=O)c1cccc([N+](=O)[O-])c1)c1cccnc1, the “activity change, negative = growth inhibition” value was 3.86%. With COC(=O)CSc1nnc(-c2cccnc2)o1 the “activity change, negative = growth inhibition” value was -12.7%. For O=C(c1ccccc1)c1ccc(OCC(O)CN2CCCC2)cc1 (configuration not stated), the “activity change, negative = growth inhibition” value was -0.0362%. For O=c1c(=O)n(Cc2c(F)cccc2Cl)ccn1Cc1ccccc1, the “activity change, negative = growth inhibition” value was -23.7%. For O=C(NCC(=O)N1CCCCCCC1)c1ccccc1Cl, the “activity change, negative = growth inhibition” value was -3.35%. With COc1ccc(Nc2cc(C(=O)NCCCN(C)c3ccccc3)c3ccccc3n2)c(OC)c1 the Potency was 13 µM (active). For COc1cc2ccccc2cc1C(=O)Nc1ccncc1, the “activity change, negative = growth inhibition” value was -17.4%.
